HPGD inh – qHTS Assay for Inhibitors of HPGD (15-Hydroxyprostaglandin Dehydrogenase) | actives 4.3% (n = 150,000) | Potency, µM, actives largely listed as inhibitors | purified HPGD, NADH fluorescence kinetic, PGE2 substrate | 15-hydroxyprostaglandin dehydrogenase [NAD(+)] (Homo sapiens), P15428
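20 nM HPGD preincubated 15 min at room temperature with compound in 50 mM Tris-HCl pH 8, 0.01% Tween 20. Started with 1 mM NAD+ and 30 uM prostaglandin E2; NADH fluorescence (360/450 nm) read 5 times over 30-s intervals, last minus first.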
ALOX12 inhib – qHTS Assay for Inhibitors of 12-hLO (12-human lipoxygenase). actives 0.12% (n = 150,000). Potency, µM (doses to about 57.1 µM), hits mostly inhibitors. Polyunsaturated fatty acid lipoxygenase ALOX12 (Homo sapiens), P18054. purified 12-hLO, xylenol orange hydroperoxide absorbance; active means well fitted inhibition curve with a large enough effect; inconclusive means small, poorly fitted or top-dose-only effect; further: nearly all actives have a fitted effect of over 55% in size
Target sequence (P18054 whole entry, looked up): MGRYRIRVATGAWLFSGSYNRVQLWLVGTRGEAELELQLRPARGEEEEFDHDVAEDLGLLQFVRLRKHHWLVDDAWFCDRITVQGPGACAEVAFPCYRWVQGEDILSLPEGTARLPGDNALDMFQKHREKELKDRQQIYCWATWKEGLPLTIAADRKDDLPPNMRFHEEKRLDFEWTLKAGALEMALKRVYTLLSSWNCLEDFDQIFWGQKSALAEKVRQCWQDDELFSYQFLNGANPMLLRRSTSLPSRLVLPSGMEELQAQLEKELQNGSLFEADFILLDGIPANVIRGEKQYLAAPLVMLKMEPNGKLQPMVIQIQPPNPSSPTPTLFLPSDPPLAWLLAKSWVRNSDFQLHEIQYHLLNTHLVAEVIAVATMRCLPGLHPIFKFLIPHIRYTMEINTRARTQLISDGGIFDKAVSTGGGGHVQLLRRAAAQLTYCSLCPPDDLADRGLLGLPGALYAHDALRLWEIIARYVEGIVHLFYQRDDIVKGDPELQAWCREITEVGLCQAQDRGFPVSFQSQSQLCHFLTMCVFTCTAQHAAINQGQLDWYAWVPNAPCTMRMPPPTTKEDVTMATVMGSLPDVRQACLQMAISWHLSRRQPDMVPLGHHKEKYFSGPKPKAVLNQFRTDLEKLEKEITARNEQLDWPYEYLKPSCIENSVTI
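Lipoxygenase turnover measured by absorbance at 573 and 405 nm after Fe-XO development. Human 12hLO 150 nM, arachidonate 40 uM, pH 7.0 Hepes buffer with detergent; 15 min compound preincubation, 30 min reaction.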
LMNA splice mod – qHTS Assay for Modulators of Lamin A Splicing; HeLa LMNA splicing GFP/RFP minigene ratio, 48 h; Potency, µM (highest dose often 46.1 µM), actives largely listed as inhibitors; actives 0.01% (n = 200,000); AID 1487, 2009; active means well fitted inhibition curve with a large enough effect in the signal ratio, with a control signal flat, not every such curve was filed as active; inconclusive means small, poorly fitted or top-dose-only effect, or effect the other way, or a change in a side signal; the % refers to the signal ratio
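S3 HeLa stable clones carrying a lamin A-EGFP splicing minigene plus DsRed2 were seeded at 600 cells/well in Opti-MEM with 2% FBS, pin-dosed and incubated 48 h at 37°C. Acumen cytometry (488 nm) gave the GFP/RFP total-intensity ratio.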
PNC inhibitor – High Content Assay for Compounds that inhibit the Assembly of the Perinucleolar Compartment | PC3M PTB-GFP, PNC prevalence imaging, 16 h; stronger effect = lower value | activity change (PNC), negative = inhibition, % at 10 µM | actives 3.1% (n = 140,000) | AID 2417, 2010;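 active means readout at or below -70, meaning at least 70% loss of cells showing the perinucleolar compartment, a nuclear body marking cancer cells; inconclusive means readout between -30 and a set limit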
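Compounds are pinned in duplicate onto adhered PC3M cells stably expressing GFP-tagged PTB and incubated 16 h at 37 C. Cells are then fixed, nuclei stained with Hoechst, and PNC-positive cells counted.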
ALDH1A1 inh – qHTS Assay for Inhibitors of Aldehyde Dehydrogenase 1 (ALDH1A1); Aldehyde dehydrogenase 1A1 (Homo sapiens), P00352; Purified ALDH1A1, NADH fluorescence, propionaldehyde substrate; Potency, µM (highest dose often 75.3 µM), most hits filed as inhibitors; actives 7.3% (n = 220,000)
A number is an active result; [ ] = dose if it differs, or a comment. An excerpt weighted towards active compounds, which were near 10% of everything screened. Unless noted, the call rests on the fitted dose curve; in most records, active means well fitted inhibition curve with a large enough effect (not every such curve was filed as active); inconclusive means small, poorly fitted or top-dose-only effect, or another doubt; inactive means no such curve, though single readings can be large or run the other way.

Results for Cc1ccc(NC(=O)Cn2nc(C)c([N+](=O)[O-])c2C)cc1C ?
ALDH1A1 inh: 20µM

Results for Nc1nc(-c2ccccc2)nn1S(=O)(=O)c1ccccc1 ?
LMNA splice mod: inconclusive; ALDH1A1 inh: inactive

What do the screens show for `Cn1cccc1Cc1nnc(SCC(=O)Nc2ccc(F)cc2)n1-c1ccc(F)cc1`?
HPGD inh: inactive; ALOX12 inhib: inactive; LMNA splice mod: inactive; PNC inhibitor: inactive; ALDH1A1 inh: inconclusive

What do the screens show for `NC(=O)c1cc2ccccc2o/c1=N\NC(=O)c1ccco1`?
HPGD inh: inactive; ALOX12 inhib: inactive; LMNA splice mod: inactive; PNC inhibitor: -119; ALDH1A1 inh: inactive

Results for O=C(COC(=O)c1ccc(NS(=O)(=O)c2ccc(F)c(F)c2)cc1)NCC1CCCO1 (configuration not stated) ?
ALDH1A1 inh: inactive

How did O=C(CCn1c(=O)c2ccccc2n(Cc2cc(=O)n3ccccc3n2)c1=O)NCc1ccco1 do in these assays?
HPGD inh: inconclusive; ALOX12 inhib: inactive; LMNA splice mod: inactive; PNC inhibitor: inactive; ALDH1A1 inh: inconclusive

How did CCCCOC(=O)c1ccc(NC(=S)NC(=O)c2c(Cl)cnn2CC)cc1 do in these assays?
HPGD inh: inactive; ALOX12 inhib: inactive; LMNA splice mod: inactive; PNC inhibitor: inactive; ALDH1A1 inh: 3.5µM

How did Cc1ccc(CNC(=O)c2sccc2-n2cccc2)cc1 do in these assays?
HPGD inh: 12.6µM; ALOX12 inhib: inactive; LMNA splice mod: inactive; PNC inhibitor: inconclusive; ALDH1A1 inh: inconclusive

How did Cn1c(C(=O)OCC(=O)NCc2cccs2)cc2sccc21 do in these assays?
HPGD inh: inactive; ALOX12 inhib: inactive; LMNA splice mod: inactive; PNC inhibitor: inactive; ALDH1A1 inh: inactive

Results for O=C(CCSCc1ccc(Cl)cc1)NCc1ccco1 ?
ALDH1A1 inh: inactive

Results for O=C(NCC(c1cccs1)S(=O)(=O)c1cccs1)c1ccccc1 (configuration not stated) ?
LMNA splice mod: inactive

What do the screens show for `COC(=O)N/N=C/c1ccc(-c2cc(Cl)ccc2Cl)o1`?
HPGD inh: inactive; ALOX12 inhib: inactive; LMNA splice mod: inactive; PNC inhibitor: inconclusive; ALDH1A1 inh: inactive

How did CC(=O)Oc1ccc(N2C(=O)CC(N3CCOCC3)C2=O)cc1 (configuration not stated) do in these assays?
HPGD inh: inactive; ALOX12 inhib: inactive; LMNA splice mod: inactive; PNC inhibitor: inactive; ALDH1A1 inh: 32µM

How did Cc1ccc(C(=O)NC(O)C(Cl)Cl)cc1 (configuration not stated) do in these assays?
HPGD inh: 25.1µM; ALOX12 inhib: inactive; LMNA splice mod: inactive; PNC inhibitor: inactive; ALDH1A1 inh: inactive

What do the screens show for `CCOC(=O)c1sc2ncn(/N=C/c3cccnc3)c(=O)c2c1C`?
HPGD inh: inactive; ALOX12 inhib: inactive; LMNA splice mod: inactive; PNC inhibitor: inactive; ALDH1A1 inh: 0.071µM

Results for C=CCC(C)(O)c1cccc(C(F)(F)F)c1 (configuration not stated) ?
HPGD inh: inactive; ALDH1A1 inh: inactive

What do the screens show for `Cc1c(C(=O)N2CCC(C)CC2)c(S(=O)(=O)Nc2cccc(C#N)c2)c(C)n1C`?
LMNA splice mod: inactive

Results for O=C(/C=C/c1ccc([N+](=O)[O-])cc1)N(c1ccccn1)C1CCCCC1 ?
LMNA splice mod: inactive; ALDH1A1 inh: 13µM

Results for Cn1c(NC(=O)Cc2cccc3ccccc23)cc(=O)n(C)c1=O ?
LMNA splice mod: inactive[9.22 µM]; ALDH1A1 inh: 14µM

Results for O=C(CNC(=S)NC(=O)c1ccc(F)cc1)c1ccccc1 ?
HPGD inh: inactive; ALOX12 inhib: inactive; LMNA splice mod: inconclusive; PNC inhibitor: inactive; ALDH1A1 inh: inconclusive

What do the screens show for `Nc1[nH]c(=S)[nH]c(=O)c1-c1ccccc1`?
HPGD inh: 25.1µM; ALOX12 inhib: inactive; LMNA splice mod: inactive; PNC inhibitor: inactive; ALDH1A1 inh: inconclusive

How did C/C(=C(\C#N)C(=O)NC1CCCCC1)N(C)C do in these assays?
HPGD inh: 16µM; ALOX12 inhib: inactive; LMNA splice mod: inactive; PNC inhibitor: inactive; ALDH1A1 inh: inactive

Results for COc1ccccc1CC(=O)NCC1CCCO1 (configuration not stated) ?
HPGD inh: 25µM; ALOX12 inhib: inactive; LMNA splice mod: inactive; PNC inhibitor: inactive; ALDH1A1 inh: inactive

What do the screens show for `Cc1cc2cc(C)c3nnc(SCC(=O)Nc4ccc(S(=O)(=O)N5CCCCC5C)cc4)n3c2cc1C` (configuration not stated)?
HPGD inh: inactive; ALOX12 inhib: inactive; LMNA splice mod: inactive; PNC inhibitor: inactive; ALDH1A1 inh: inconclusive

What do the screens show for `O=C(Cn1ccn(-c2ccc(F)cc2)c(=O)c1=O)Nc1ccccc1C(F)(F)F`?
LMNA splice mod: inactive

Results for Cc1ccc(NC(=O)COC(=O)c2ccc([N+](=O)[O-])o2)cc1S(=O)(=O)N1CCCCC1 ?
LMNA splice mod: inactive; ALDH1A1 inh: 25µM

Results for Cc1ccc(-c2cc(C(=O)N3CCN(C(=O)c4ccco4)CC3)no2)cc1 ?
HPGD inh: inactive; ALOX12 inhib: inactive; LMNA splice mod: inactive; PNC inhibitor: inactive; ALDH1A1 inh: inactive

How did CCOC(=O)N/N=C1/C[C@@H](O)[C@@H](O)[C@@H]2[C@@H]3C(=O)N(C4CCCCC4)C(=O)[C@H]3CC[C@H]12 do in these assays?
ALDH1A1 inh: inactive[13.5 µM]

Results for CC(C)c1ccc(C(=O)N2CCCN(C(=O)c3ccc(C(C)C)cc3)CC2)cc1 ?
HPGD inh: inactive; ALOX12 inhib: inactive; LMNA splice mod: inconclusive; PNC inhibitor: inconclusive; ALDH1A1 inh: 7.9µM

How did NNC(=O)c1ccc2ccccc2n1 do in these assays?
ALDH1A1 inh: 7.9µM

How did Cc1cccc(OCCSc2nc3ccc(NC(=O)c4cccs4)cc3s2)c1 do in these assays?
LMNA splice mod: inactive

Results for COc1cc2c(cc1NS(=O)(=O)c1cccc(C#N)c1)n(C)c(=O)n2C ?
LMNA splice mod: inactive

How did O=[N+]([O-])c1ccc(N2CCN(S(=O)(=O)c3ccccc3)CC2)cc1NCCN1CCOCC1 do in these assays?
HPGD inh: inactive; ALOX12 inhib: inactive; LMNA splice mod: inactive; PNC inhibitor: inactive; ALDH1A1 inh: inactive

What do the screens show for `COc1ccccc1NC(=O)c1ccc(NC(=O)CSc2nnnn2C)cc1`?
HPGD inh: inactive; ALOX12 inhib: inactive; LMNA splice mod: inconclusive; PNC inhibitor: inactive; ALDH1A1 inh: 0.79µM

How did CN(C)c1ccc(C=C2C(=O)OC(C)(C(C)(C)C)OC2=O)cc1 (configuration not stated) do in these assays?
HPGD inh: 10µM; ALOX12 inhib: inactive; LMNA splice mod: inactive; PNC inhibitor: inactive; ALDH1A1 inh: 0.398µM

How did COc1ccc(C(=O)C(OC(=O)CNC(=O)c2ccco2)c2ccccc2)cc1 (configuration not stated) do in these assays?
HPGD inh: inactive; ALOX12 inhib: inactive; LMNA splice mod: inactive; PNC inhibitor: inactive; ALDH1A1 inh: 20µM

How did CCCn1c(=N)n(CCOc2ccc(OC)cc2)c2ccccc21 do in these assays?
HPGD inh: inactive; ALOX12 inhib: inactive; LMNA splice mod: inactive; PNC inhibitor: inactive; ALDH1A1 inh: inactive

Results for c1ccc(NCc2nnc3n2CCCCC3)cc1 ?
HPGD inh: inactive; ALOX12 inhib: inactive; LMNA splice mod: inactive; PNC inhibitor: inactive; ALDH1A1 inh: inactive
